The structures appear in SMILES notation. Several values for one entry are separate records, joined by “and”; a condition that tells them apart may be missing. Equal values may be shown once. Compounds without any hit were thinned out: in the full panel of roughly 83,000, 20% have a hit.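 Cells were grown in 96-well plates and exposed to the test compound at a single concentration for 48 hours; results are reported as percent growth, with values below 10 considered active.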 Activity calls are given as the source filed them.

The test concerns HL-60(TB) leukemia. Nature of the test: NCI-60 one-dose screen, 48 h (100 = growth as untreated, 0 = no growth, -100 = all killed). As to conditions: 10 µM unless noted.
On to `COc1cccc2nc(Nc3cccc(NC(=O)c4cc(N5CCOCC5)cc(C(F)(F)F)c4)c3)ccc12`, for which the growth is 93.5% (inactive).
Then `COc1cccc2c1C(=O)c1c(O)c3c(c(O)c1C2=O)C[C@@](O)(C(=O)CO)C[C@@H]3OC1CC(OC(C)=O)C(OC(C)=O)C(C)O1` (some centres undefined), with -40% (active); and `CNc1cc2nc3cc(NC)c(C)cc3cc2cc1C`, with 18.9% (inactive); and `Nc1ncnc2c1N=C(c1ccc3c(c1)OCO3)CC(c1cccc(Nc3ccnc4cc(Cl)ccc34)c1)N2` (centres undefined), with 37.9% (inactive).
In the case of `CCOc1c(C#N)c2c(N)ncnc2n1C1OC(CO)C(O)C1O` (centres undefined), the growth is 2.98% (active).
For `C=C1CC[C@@H]2[C@](C)(COC(C)=O)[C@H](OC(C)=O)CC[C@@]2(C)[C@@H]1CC(Nc1ccc(S(=O)(=O)Nc2cc(C)on2)cc1)C1=CCOC1=O` (some centres undefined), the growth is -2.05% (active).
With `O=C(/C=C/c1ccc(Cl)s1)c1ccc(Cl)s1`, the growth is 119% (inactive) and 111% (inactive).
Take `S=c1ccc2ccccc2[nH]1`: the growth is 85.3% (inactive) and 97.6% (inactive).
`COc1ccc(NC(=O)CSc2nc3ccc(Cl)cc3c(=O)n2-c2ccccc2C(F)(F)F)c(OC)c1OC`: the growth was 105% (inactive).
With `CCn1nc(-c2ccccn2)c2cccnc2c1=S`, the growth was 37.4% (inactive).
The result for `COc1ccc(NC(=O)C2c3ccccc3C(=O)N(CC(C)C)C2c2cccs2)cc1` (centres undefined) reads 90% (inactive); that for `COc1cc(-n2cc(-c3cc(O)c(C/C=C(\C)CCC=C(C)C)c(O)c3)nn2)cc2c1O[C@]1(C)CC[C@@H](O)C(C)(C)[C@H]1C2`, -13.9% (active).
In the case of `COc1cc(C2CC(c3cccc(Nc4ccnc5cc(Cl)ccc45)c3)=NN2C=O)cc(OC)c1OC` (centres undefined), the growth is -7.92% (active).
With `CSc1nnc(-c2cnn3c2NC(c2ccccc2)C3)n1-c1ccc(C(F)(F)F)cc1` (centres undefined), the growth was 73.6% (inactive).
`CCOC(=O)c1cc(C(=O)c2cc(OC)c(OC)c(OC)c2)n2ncccc12`: the growth was -32.5% (active).
Turning to `Cc1cc(N2CCCC2)nc(N(CCNc2ccnc3cc(Cl)ccc23)Cc2ccco2)n1`, the growth was -52.8% (active).
The result for `O=C(CCN1CCCC1)Nc1ccc2c(Nc3ccccc3)c3ccccc3nc2c1` reads -46% (active); that for `CC(=O)Nc1c(I)c(NC(C)=O)c(I)c(C(=O)O)c1I`, 92.4% (inactive) and 95.8% (inactive); that for `O=C1N=NC2=C1c1c3ccccc3c(O)n1CC2`, 105% (inactive).
In the case of `COc1cnc2c(c1)C(=O)c1c-2n(CCCNCCO)c(=O)c2ccncc12`, the growth is 16.1% (inactive).
Turning to `CCN(CC)CCNCC(=O)Oc1ccc(/C=C/C(=O)CC(=O)/C=C/c2ccc(OC(=O)CNCCN(CC)CC)c(OC)c2)cc1OC`, the growth is -22.6% (active).
On to `Cc1cc(C(=O)O)c(N)c(C)n1`, for which the growth is 102% (inactive).
With `COc1cc(C2=NN(C=O)C(c3cccc(Nc4ccnc5cc(C(F)(F)F)ccc45)c3)C2)cc(OC)c1OC` (centres undefined), the growth was 8.02% (active).
Take `O=C(Nc1ccc(-n2ccc3c(NC(=O)c4ccccc4)nccc32)cc1)c1ccc(N2CCOCC2)c(C(F)(F)F)c1`: the growth is 24.8% (inactive).

The record behind these values is PubChem BioAssay (NCI).
